Results: PubChem BioAssay
Inconclusive results are not listed. Activity calls are given as the source filed them.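 The calls were made as follows, unless noted: active = GFP response, as percent of the DMSO control, above the screen-wide mean plus 3 SD, about 139; inconclusive = no response measured because the compound's own fluorescence interfered; inactive = the rest.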

How the values were obtained:
[1] = rapamycin-like changes in RPL19A-GFP expression – cell-based, S. cerevisiae, multiplex flow cytometry, primary screen (AID 1862; in the data active = percent of DMSO control GFP below about 86%;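 also: lower values mimic rapamycin by blocking the RPL19A rise seen in DMSO cells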); conditions: S. cerevisiae RPL19A-GFP strain, flow cytometry fluorescence, 3 h; at 10 µM; stronger effect = lower value
[2] = TOR pathway GLN3 branch reporter MEP2-GFP changes – S. cerevisiae, multiplex flow cytometry, primary screen (AID 1867);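 also: median GFP channel fluorescence of barcode-gated MEP2-GFP cells measured by flow cytometry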; conditions: S. cerevisiae MEP2-GFP strain, 3 h, at 10 µM, stronger effect = higher value, 100% means same as DMSO wells
[3] = TOR pathway RTG branch CIT2 reporter changes – S. cerevisiae, GFP fusion, multiplex flow cytometry, primary screen (AID 1870;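 active = percent response above a set limit, the screen-wide mean plus 3 SD, cut at about 130% in these data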;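 also: barcoded CIT2-GFP strain pooled with four other GFP strains with rapamycin as positive control; median GFP fluorescence per well over plate mean of DMSO wells so 100% = DMSO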); conditions: S. cerevisiae CIT2-GFP expression, 3 h, at 10 µM, stronger effect = higher value
[4] = TOR pathway LAP4-GFP level changes – S. cerevisiae, multiplex flow cytometry, primary screen (AID 1873;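 active = GFP signal, as percent of the solvent control, above the screen mean plus 3 SD, about 149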); conditions: S. cerevisiae LAP4-GFP expression, 3 h, at 10 µM, stronger effect = higher value
[5] = yeast AGP1-GFP level changes, GLN3 branch – cell-based, multiplex flow cytometry, S. cerevisiae, primary screen (AID 1887;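 active = GFP signal above the screen-wide mean plus 3 SD, that is over about 124.5% of the solvent control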;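 also: AGP1-GFP fusion strain of S. cerevisiae within a five-strain barcoded multiplex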); conditions: 3 h, at 10 µM, stronger effect = higher value
[6] = reduced mouse 2C T cell binding to pMHC/ICAM-1 vesicles – MLPCN validation set, flow cytometry, LFA-1/ICAM-1 modulator project, pilot screen (AID 2523;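 active = response below a set limit, under 55% cells CD8-positive and vesicle-bound, and CD8 cells' 90th-percentile brightness under 279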;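 as to vesicle binding response: mean PE anti-B7-1 fluorescence of CD8+ cells relative to row control; 100% = QL9-loaded vesicles with DMSO vehicle in the same plate row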); conditions: 2C mouse CD8+ T cells, at 7 µM, stronger effect = lower value; double positive events: measured here: CD8+/vesicle+ event percentage
[7] = molecular target: Integrin beta-1 (Homo sapiens) + Integrin alpha-4 (Homo sapiens) (UniProt P13612+P05556); assay: alpha4beta1 integrin LIBS antibody binding reduction – U937 cells, HUTS-21 mAb, flow cytometry, validation set, VLA-4 allosteric modulator project, pilot screen (AID 2674;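 active = inhibition above 50%, about 3 SD of the validation set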;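 also: antibody binding induced by the VLA-4 ligand LDV present at three times its Kd; 0% = LDV ligand with antibody and no compound and 100% = antibody without LDV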); conditions: HUTS-21 LIBS mAb binding, at 6.7 µM, stronger effect = higher value, binding induced by LDV ligand
Integrin beta-1 (Homo sapiens) + Integrin alpha-4 (Homo sapiens), sequence (P05556 whole entry, looked up): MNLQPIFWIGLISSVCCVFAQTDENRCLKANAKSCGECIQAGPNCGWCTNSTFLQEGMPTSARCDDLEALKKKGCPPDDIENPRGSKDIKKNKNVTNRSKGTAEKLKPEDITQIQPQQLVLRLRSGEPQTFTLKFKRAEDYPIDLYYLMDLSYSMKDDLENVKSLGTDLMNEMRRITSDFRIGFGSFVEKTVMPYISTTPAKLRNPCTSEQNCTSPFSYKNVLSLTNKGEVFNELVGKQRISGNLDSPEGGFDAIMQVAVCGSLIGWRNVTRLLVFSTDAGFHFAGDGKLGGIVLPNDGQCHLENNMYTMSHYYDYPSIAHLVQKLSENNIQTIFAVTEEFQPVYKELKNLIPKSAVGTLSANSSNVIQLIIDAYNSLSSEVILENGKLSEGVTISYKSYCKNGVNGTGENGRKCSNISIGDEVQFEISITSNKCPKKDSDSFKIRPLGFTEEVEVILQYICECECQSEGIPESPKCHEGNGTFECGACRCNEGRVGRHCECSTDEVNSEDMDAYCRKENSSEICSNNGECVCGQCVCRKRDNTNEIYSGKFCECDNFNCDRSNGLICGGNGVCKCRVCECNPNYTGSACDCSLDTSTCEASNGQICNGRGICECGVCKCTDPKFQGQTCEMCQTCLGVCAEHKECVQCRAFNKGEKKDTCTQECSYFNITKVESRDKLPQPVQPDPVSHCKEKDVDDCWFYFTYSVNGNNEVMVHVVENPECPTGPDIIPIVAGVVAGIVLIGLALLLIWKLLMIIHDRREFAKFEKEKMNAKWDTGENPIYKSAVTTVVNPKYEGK
Integrin beta-1 (Homo sapiens) + Integrin alpha-4 (Homo sapiens), sequence (P13612 whole entry, looked up): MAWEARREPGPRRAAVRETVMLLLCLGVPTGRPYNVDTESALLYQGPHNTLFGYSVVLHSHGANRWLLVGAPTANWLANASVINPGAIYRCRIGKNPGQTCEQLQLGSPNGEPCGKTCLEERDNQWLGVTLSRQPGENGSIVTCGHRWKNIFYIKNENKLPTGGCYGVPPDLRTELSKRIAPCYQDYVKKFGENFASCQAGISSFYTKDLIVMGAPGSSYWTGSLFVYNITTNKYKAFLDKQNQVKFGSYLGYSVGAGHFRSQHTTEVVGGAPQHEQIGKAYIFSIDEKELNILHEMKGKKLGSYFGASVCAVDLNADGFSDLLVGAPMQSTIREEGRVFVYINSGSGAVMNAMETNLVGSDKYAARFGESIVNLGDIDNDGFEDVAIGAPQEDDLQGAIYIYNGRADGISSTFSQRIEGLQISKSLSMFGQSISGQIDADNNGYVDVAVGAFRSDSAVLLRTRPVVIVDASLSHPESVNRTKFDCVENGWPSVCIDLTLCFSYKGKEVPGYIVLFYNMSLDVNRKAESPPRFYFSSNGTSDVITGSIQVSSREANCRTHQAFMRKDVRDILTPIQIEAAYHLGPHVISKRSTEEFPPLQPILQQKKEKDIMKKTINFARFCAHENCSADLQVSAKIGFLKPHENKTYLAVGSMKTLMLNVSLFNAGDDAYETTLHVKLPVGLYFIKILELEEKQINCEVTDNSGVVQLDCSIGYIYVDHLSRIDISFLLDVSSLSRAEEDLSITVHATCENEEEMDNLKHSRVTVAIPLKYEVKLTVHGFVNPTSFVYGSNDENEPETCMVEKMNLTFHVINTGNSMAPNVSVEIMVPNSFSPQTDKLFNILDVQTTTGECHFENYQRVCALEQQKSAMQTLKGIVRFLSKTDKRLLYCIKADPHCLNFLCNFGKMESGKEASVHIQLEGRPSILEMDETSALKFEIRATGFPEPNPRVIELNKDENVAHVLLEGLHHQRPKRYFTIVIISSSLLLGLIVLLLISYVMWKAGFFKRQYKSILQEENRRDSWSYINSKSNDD

[8] = calorie-restriction mimetic ROS inhibitors, yeast – validation compound set, pilot screen (AID 2706;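 active = superoxide response below 65% of plate, a cut near 3 SD across the whole screen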;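 also: yeast exposed to compound for one week at 30 degrees C before staining; 100% = mean of all compound wells on the same plate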); conditions: S. cerevisiae aging, superoxide DHE fluorescence; at 10 µM; stronger effect = lower value
[9] = molecular target: Beta-adrenergic receptor kinase 1 (Homo sapiens) (UniProt P25098); assay: GRK2 binders displacing RNA aptamer, biochemical, validation, human GRK2, bead flow cytometry (AID 488806;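 active = aptamer binding inhibition above 30%, about 3 SD of noise from non-fluorescent compounds; inactive = inhibition at or below 30%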); conditions: bead-bound GRK2, FAM-aptamer displacement, at 10 µM, stronger effect = higher value
Beta-adrenergic receptor kinase 1 (Homo sapiens), sequence (P25098 whole entry, looked up): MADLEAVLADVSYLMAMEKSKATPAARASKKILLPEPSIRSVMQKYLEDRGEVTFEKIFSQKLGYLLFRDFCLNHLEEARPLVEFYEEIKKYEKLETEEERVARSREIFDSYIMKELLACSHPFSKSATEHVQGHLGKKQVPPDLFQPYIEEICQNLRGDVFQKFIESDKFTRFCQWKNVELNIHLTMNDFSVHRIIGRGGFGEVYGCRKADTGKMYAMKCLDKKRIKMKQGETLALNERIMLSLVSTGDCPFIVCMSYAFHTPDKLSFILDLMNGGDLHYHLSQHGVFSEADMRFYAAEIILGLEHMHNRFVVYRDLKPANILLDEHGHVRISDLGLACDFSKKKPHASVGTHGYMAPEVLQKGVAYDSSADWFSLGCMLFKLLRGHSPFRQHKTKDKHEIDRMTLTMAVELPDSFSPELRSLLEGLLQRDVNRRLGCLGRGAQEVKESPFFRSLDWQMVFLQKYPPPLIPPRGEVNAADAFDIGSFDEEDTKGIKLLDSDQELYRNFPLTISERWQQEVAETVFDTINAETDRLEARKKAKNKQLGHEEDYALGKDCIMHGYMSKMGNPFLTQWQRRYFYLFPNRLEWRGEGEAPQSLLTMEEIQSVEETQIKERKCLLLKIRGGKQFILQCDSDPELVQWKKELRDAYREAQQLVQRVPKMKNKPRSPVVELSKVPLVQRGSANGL

[10] = molecular target: Beta-2 adrenergic receptor (Homo sapiens) (UniProt P07550); assay: agonist-induced loss of surface beta2AR – cell-based, FAP fluorogen, flow cytometry, validation set, pilot screen (AID 504459;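 active = percent response above 42, roughly 3 SD of non-fluorescent test compounds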;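 also: agonist-driven loss of surface beta2AR via internalization measured by FAP dye flow cytometry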); conditions: Am2.2-beta2AR cells, at 10 µM, stronger effect = higher value
Beta-2 adrenergic receptor (Homo sapiens), sequence (P07550 whole entry, looked up): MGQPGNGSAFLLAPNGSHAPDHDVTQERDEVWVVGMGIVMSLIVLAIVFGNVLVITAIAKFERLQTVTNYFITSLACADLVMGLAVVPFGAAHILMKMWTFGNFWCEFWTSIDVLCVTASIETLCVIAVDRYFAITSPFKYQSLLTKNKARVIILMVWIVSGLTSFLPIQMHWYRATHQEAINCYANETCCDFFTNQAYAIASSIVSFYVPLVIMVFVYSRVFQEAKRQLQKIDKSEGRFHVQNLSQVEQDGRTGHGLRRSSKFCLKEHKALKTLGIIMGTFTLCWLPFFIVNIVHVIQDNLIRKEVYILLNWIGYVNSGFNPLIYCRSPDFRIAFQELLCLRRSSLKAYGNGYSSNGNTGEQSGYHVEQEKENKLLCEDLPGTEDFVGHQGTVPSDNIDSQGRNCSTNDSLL

[11] = molecular target: AP-2 complex subunit beta (Homo sapiens) (UniProt P63010); assay: beta-arrestin/AP2 interaction blockers – biochemical, validation set, GST-AP2 beads, flow cytometry, pilot screen (AID 504541;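 active = inhibition above 54%, about 3 SD of non-fluorescent compounds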;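 also: AP2 carries R879A mutation and is captured from E. coli lysate; bead-bound FITC arrestin peptide fluorescence measuring arrestin peptide binding to AP2; 0% = DMSO wells and 100% = excess unlabeled arrestin peptide control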); conditions: FITC arrestin peptide, at 10 µM, stronger effect = higher value, AP2 beta2 appendage fragment, R879A mutant
AP-2 complex subunit beta (Homo sapiens), sequence (P63010 whole entry, looked up, the tested form may be a part, one chain of several): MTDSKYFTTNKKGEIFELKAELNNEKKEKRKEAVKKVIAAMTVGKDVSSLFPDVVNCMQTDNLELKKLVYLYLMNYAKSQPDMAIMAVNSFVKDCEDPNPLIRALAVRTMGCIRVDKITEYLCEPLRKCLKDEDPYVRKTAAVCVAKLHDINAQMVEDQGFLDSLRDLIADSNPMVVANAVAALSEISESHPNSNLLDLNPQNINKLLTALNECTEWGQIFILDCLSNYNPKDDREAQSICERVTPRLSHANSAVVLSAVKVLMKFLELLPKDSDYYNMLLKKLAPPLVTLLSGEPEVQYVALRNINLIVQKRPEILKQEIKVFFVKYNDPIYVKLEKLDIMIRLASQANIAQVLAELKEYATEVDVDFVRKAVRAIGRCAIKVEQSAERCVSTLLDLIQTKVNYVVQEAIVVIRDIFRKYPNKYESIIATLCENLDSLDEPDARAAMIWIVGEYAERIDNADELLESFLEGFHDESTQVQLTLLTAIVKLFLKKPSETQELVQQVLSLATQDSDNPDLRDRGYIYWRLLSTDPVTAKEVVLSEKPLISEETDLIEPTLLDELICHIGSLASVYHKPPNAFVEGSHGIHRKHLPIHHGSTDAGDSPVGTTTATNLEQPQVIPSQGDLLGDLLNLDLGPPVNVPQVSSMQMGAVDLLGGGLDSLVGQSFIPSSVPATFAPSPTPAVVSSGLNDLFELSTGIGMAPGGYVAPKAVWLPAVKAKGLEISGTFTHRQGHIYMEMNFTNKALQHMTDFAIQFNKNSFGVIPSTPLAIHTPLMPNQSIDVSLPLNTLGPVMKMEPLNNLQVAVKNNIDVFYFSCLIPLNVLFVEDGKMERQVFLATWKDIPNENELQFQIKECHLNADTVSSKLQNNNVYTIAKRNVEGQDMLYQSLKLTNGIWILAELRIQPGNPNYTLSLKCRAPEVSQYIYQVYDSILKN

[12] = cytosolic pH regulators acting via V-ATPase – S. cerevisiae, pHLuorin, HTS validation (AID 504600; in the data active = response above about 15%;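 also: plate controls were DMSO for no effect and reference compound for full effect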); conditions: V-ATPase proton transport, at 10 µM, stronger effect = higher value
[13] = system: anti-desmoglein-3 scFv antibody binding to human DSG3; assay: blockers of pathogenic pemphigus antibody–desmoglein-3 binding – biochemical, validation compound set, bead-based, flow cytometry, pilot screen (AID 588368;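 active = binding below the plate cutoff, the plate median minus 3 SD, with a reading above zero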;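 also: signal is the median channel fluorescence of bead-bound GFP antibody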); conditions: Protein G beads, DSG3-Fc, scFv-GFP binding, at 10 µM, stronger effect = lower value
[14] = Nile Red efflux blockade in pump-expressing yeast – validation compound set, multiplex, phenotypic, pilot screen (AID 588506;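 active = efflux inhibition above 0.42, the validation set average plus 4 SD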;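 also: Nile Red retained in cells so higher fluorescence means more efflux inhibition; 0 = negative control wells and 1 = enniatin B 25 µM full block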); conditions: S. cerevisiae pump-expressing triplex, Nile Red efflux flow cytometry; at 10 µM; stronger effect = higher value; the pumps come from Candida albicans
[15] = molecular target: ATP-binding cassette sub-family B member 6 (Homo sapiens) (UniProt Q9NP58); assay: blockers of ABCB6-driven porphyrin uptake – K562-ABCB6 cells, flow cytometry, validation set, pilot screen (AID 588550;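 active = inhibition above the screen-wide mean plus 3 SD, about 51%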;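 also: 0% = DMSO wells and 100% = benzethonium chloride 70 µM positive control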); conditions: K562-ABCB6 porphyrin accumulation, 1 h, at 10 µM, stronger effect = higher value
ATP-binding cassette sub-family B member 6 (Homo sapiens), sequence (Q9NP58 whole entry, looked up): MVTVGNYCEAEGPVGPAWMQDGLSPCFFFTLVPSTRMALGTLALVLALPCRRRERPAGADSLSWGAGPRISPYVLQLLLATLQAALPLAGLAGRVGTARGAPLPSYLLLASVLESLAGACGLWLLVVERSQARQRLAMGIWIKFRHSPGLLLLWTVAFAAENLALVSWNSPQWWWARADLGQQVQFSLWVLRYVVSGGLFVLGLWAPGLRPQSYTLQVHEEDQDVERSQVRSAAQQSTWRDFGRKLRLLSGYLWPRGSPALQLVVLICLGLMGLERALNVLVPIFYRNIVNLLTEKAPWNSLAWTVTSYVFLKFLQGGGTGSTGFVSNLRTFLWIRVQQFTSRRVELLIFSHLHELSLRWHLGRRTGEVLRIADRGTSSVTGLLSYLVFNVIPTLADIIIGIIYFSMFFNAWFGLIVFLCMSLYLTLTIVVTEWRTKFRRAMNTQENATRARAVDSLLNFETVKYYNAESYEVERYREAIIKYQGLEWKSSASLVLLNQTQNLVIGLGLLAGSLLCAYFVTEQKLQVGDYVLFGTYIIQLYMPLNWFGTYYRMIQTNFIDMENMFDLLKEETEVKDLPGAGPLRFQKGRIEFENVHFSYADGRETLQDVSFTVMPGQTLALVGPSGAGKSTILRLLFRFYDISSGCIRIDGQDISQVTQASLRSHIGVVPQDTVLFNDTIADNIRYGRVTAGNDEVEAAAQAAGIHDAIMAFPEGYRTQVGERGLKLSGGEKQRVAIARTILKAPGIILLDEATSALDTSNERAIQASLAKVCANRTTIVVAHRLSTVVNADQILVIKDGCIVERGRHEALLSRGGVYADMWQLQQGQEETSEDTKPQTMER

[16] = AML differentiation inducers, ER-HoxA9 marrow cells – cell-based, GFP/MAC1 double positive, flow cytometry, validation set, primary screen (AID 588685;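 active = differentiation response of at least 50%, scaled between solvent and reference control, from cells with both markers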;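 also: compound exposure lasts four days before antibody staining and flow analysis; 0% = DMSO wells and 100% = 5 µM fulvestrant positive control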); conditions: stronger effect = higher value, normalized: vehicle 0, fulvestrant 100

| Structure (SMILES) | percent of DMSO control GFP [1] | GFP response vs DMSO [2] | percent response of DMSO control [3] | GFP response vs DMSO [4] | GFP response, % of DMSO [5] | double positive events [6] [%] | vesicle binding response [6] | inhibition [7] | superoxide response (% of plate) [8] | aptamer binding inhibition [9] | response [10] | inhibition [11] | response [12] | binding (% of control) [13] | efflux inhibition (fraction of control) [14] | inhibition [15] | differentiation response [16] |
| --- | --- | --- | --- | --- | --- | --- | --- | --- | --- | --- | --- | --- | --- | --- | --- | --- | --- |
| O=C(c1ccc(Cl)cc1)C1CCCN(C(=O)/C=C/c2ccccn2)C1 (stereo unspecified) | 92.4% (inactive) | 102% (inactive) | 97.7% (inactive) | 137% (inactive) | 115% (inactive) | 57.5 | 280% (inactive) | -1.12% (inactive) | 91.6% (inactive) | -3% (inactive) | -44.8% (inactive) | -19.4% (inactive) | 2.11% (inactive) | 106% (inactive) | 0 (inactive) | -2% (inactive) | -1.05% (inactive) |
| Cc1ccc2c(ccc(=S)n2C)c1 | 103% (inactive) | 97.2% (inactive) | 115% (inactive) | 93.3% (inactive) | 102% (inactive) | 54.1 | 44.4% (active) | 7.85% (inactive) | 87.8% (inactive) | 4% (inactive) | -14% (inactive) | -3.91% (inactive) | 0.7% (inactive) | 97.7% (inactive) | -0.01 (inactive) | 19% (inactive) | 1.22% (inactive) |
| CN1CCCN(C(c2ccccc2)c2ccc(Cl)cc2)CC1 (stereo unspecified) | 97.1% (inactive) | 102% (inactive) | 103% (inactive) | 123% (inactive) | 120% (inactive) | 54.6 | 171% (inactive) | 39.8% (inactive) | 107% (inactive) | -14% (inactive) | 29.3% (inactive) | -13.9% (inactive) | -5.79% (inactive) | 107% (inactive) | 0.04 (inactive) | 2% (inactive) | -7.94% (inactive) |
| O=C(Cc1ccccc1)NCC(=O)OCC(=O)c1ccccc1Cl | 98.3% (inactive) | 112% (inactive) | 107% (inactive) | 74.3% (inactive) | 93.3% (inactive) | 76.4 | 296% (inactive) | -2.27% (inactive) | 92.9% (inactive) | 4% (inactive) | -1.13% (inactive) | -4.1% (inactive) | 3.49% (inactive) | 106% (inactive) | -0.42 (inactive) | 17% (inactive) | -0.82% (inactive) |
| Cc1ccc2c(c1)c(=O)c1c3n2CCN(C(=O)CCl)C3CC1 (stereo unspecified) | 96.3% (inactive) | 102% (inactive) | 97% (inactive) | 106% (inactive) | 111% (inactive) | 58.2 | 198% (inactive) | -10.5% (inactive) | 108% (inactive) | 18% (inactive) | -25.7% (inactive) | 20.6% (inactive) | -19.6% (inactive) | 96.7% (inactive) | 0.46 (active) | 1% (inactive) | 0.92% (inactive) |
| COc1ccc2oc(=O)c(C(=O)Nc3ccccc3-c3ccccc3)cc2c1 | 101% (inactive) | 104% (inactive) | 99% (inactive) | 97.1% (inactive) | 113% (inactive) | 64.5 | 167% (inactive) | 2.29% (inactive) | 94.6% (inactive) | 4% (inactive) | 13.6% (inactive) | 85% (active) | -7.05% (inactive) | 97.4% (inactive) | 0 (inactive) | 6% (inactive) | -8.93% (inactive) |
| CC1(C)C(=O)OC(c2cccs2)C2(CCCCC2)C1=O (stereo unspecified) | 99.2% (inactive) | 108% (inactive) | 96.6% (inactive) | 105% (inactive) | 97.5% (inactive) | 61.1 | 228% (inactive) | -18.1% (inactive) | 109% (inactive) | 0% (inactive) | 3.42% (inactive) | 44.8% (inactive) | -2.62% (inactive) | 97.4% (inactive) | -0.01 (inactive) | 2% (inactive) | 53% (active) |
| COC(=O)c1ccc(NC(=O)C23CCC(C)(C(=O)O2)C3(C)C)cc1 (stereo unspecified) | 95.2% (inactive) | 104% (inactive) | 102% (inactive) | 115% (inactive) | 106% (inactive) | 64.8 | 195% (inactive) | -2.82% (inactive) | 99.7% (inactive) | 2% (inactive) | -24.2% (inactive) | 1.74% (inactive) | -1.33% (inactive) | 110% (inactive) | -0.04 (inactive) | 6% (inactive) | -4.99% (inactive) |
| CC(C)OC(=O)C1C2C=CC3(CN(CC4CCCO4)C(=O)C13)O2 (stereo unspecified) | 99.1% (inactive) | 104% (inactive) | 98.6% (inactive) | 117% (inactive) | 102% (inactive) | 58.9 | 152% (inactive) | -4.52% (inactive) | 100% (inactive) | 1% (inactive) | 1.99% (inactive) | -4.29% (inactive) | -0.97% (inactive) | 98% (inactive) | 0.19 (inactive) | 7% (inactive) | -16.8% (inactive) |
| Cc1ccc(S(=O)(=O)NC(C(=O)Oc2ccc3c(C(F)(F)F)cc(=O)oc3c2)c2ccccc2)cc1 (stereo unspecified) | 98.1% (inactive) | 102% (inactive) | 100% (inactive) | 115% (inactive) | 107% (inactive) | 62.2 | 183% (inactive) | -6.23% (inactive) | 106% (inactive) | -1% (inactive) | 5.6% (inactive) | 59.2% (active) | -16.5% (inactive) | 92.6% (inactive) | 0.12 (inactive) | -3% (inactive) | 0.92% (inactive) |
| O=C(Cc1ccccc1[N+](=O)[O-])NCCCN1CCOCC1 | 101% (inactive) | 101% (inactive) | 96.4% (inactive) | 107% (inactive) | 107% (inactive) | 63.1 | 426% (inactive) | -4.52% (inactive) | 113% (inactive) | 1% (inactive) | -20% (inactive) | -4.04% (inactive) | 0.45% (inactive) | 99.9% (inactive) | 0 (inactive) | 2% (inactive) | -5.97% (inactive) |
| NC(N)=N/N=C/c1cccc(Cl)c1Cl | 104% (inactive) | 96.3% (inactive) | 98.6% (inactive) | 103% (inactive) | 98.8% (inactive) | 66.1 | 157% (inactive) | 9.13% (inactive) | 97.9% (inactive) | -3% (inactive) | 22.4% (inactive) | 14.4% (inactive) | -0.64% (inactive) | 102% (inactive) | -0.24 (inactive) | 4% (inactive) | -18.4% (inactive) |
| Cc1ccc2nc(C)c3c(c2c1)OC(C(C)(Cl)Br)C3 (stereo unspecified) | 102% (inactive) | 102% (inactive) | 111% (inactive) | 105% (inactive) | 105% (inactive) | 73 | 278% (inactive) | 6.4% (inactive) | 94.8% (inactive) | 5% (inactive) | 23.5% (inactive) | -1.65% (inactive) | 6.53% (inactive) | 98.4% (inactive) | 0.08 (inactive) | 1% (inactive) | 15.2% (inactive) |
